D2 PAM-1: potentiates the human D2 dopamine receptor allosterically; 360,000 compounds, 0.23% hits; potentiation, % (no concentration beside the values); DiscoveRx D2 beta-arrestin cells, luminescence, 90 min; 100% = 57 uM dopamine signal; P14416; in the data active means potentiation above about 50%; inconclusive means mostly about 30% to 49%
Target sequence (P14416 whole entry, looked up): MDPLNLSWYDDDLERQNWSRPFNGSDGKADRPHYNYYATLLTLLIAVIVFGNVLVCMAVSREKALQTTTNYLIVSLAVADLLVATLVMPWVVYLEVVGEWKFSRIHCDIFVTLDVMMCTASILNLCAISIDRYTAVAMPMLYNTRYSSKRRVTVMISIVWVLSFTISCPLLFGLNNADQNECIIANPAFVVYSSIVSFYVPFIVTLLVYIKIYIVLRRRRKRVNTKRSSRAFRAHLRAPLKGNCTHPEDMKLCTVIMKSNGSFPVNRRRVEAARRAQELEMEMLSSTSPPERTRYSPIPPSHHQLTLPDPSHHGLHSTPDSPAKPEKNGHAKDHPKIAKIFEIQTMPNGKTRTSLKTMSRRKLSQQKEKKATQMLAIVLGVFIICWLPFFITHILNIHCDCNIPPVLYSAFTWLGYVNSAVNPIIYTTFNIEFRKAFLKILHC
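PathHunter D2 cells, attached overnight at 37 deg C, received compound in DMSO plus dopamine at EC20 (50 nM final) for 90 min at 37 deg C. Beta-arrestin recruitment was read as luminescence after 1 h with detection reagent at ambient temperature.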
D2 ag-1: agonists of human D2 dopamine receptor; P14416; HEK293 T-REx D2 cells, calcium flux agonist mode; activation, % at 2 µM; 340,000 compounds, 0.53% hits; AID 485358;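 active means activation over 3 SD above normal in the single-dose calcium agonist read, cut at about 30% in these data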
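Tetracycline-induced HEK293 T-REx cells with force-coupled D2 receptor, plated overnight at 30 C, loaded with no-wash calcium dye. After a 10 s baseline, compound was pin-added and calcium flux read kinetically for 180 s; calcium rises flagged agonists.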
D2 ag-2: agonists of human D2 dopamine receptor (beta-arrestin); AID 624465; activation, % (no concentration beside the values); 360,000 compounds, 0.084% hits; DiscoveRx PathHunter D2 beta-arrestin, luminescence, 90 min; 100% = 57 uM dopamine signal; P14416; in the data active means activation above about 40%; inconclusive means between about 15% and that limit
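Agonist mode: compounds alone added to overnight-plated D2 PathHunter cells for 90 min at 37 C, with 57 uM final dopamine (EC100) defining full response. Beta-arrestin recruitment detected by chemiluminescent reagent, read after 1 h at ambient temperature.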
D2 PAM-2: positive allosteric modulators of human D2 dopamine receptor; 340,000 compounds, 0.34% hits; P14416; AID 485347; potentiation, % at 10 µM; HEK293 T-REx D2, calcium flux, EC20 dopamine potentiation;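 active means potentiation over 3 SD above the plate norm, cut at about 30% in these data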
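Potentiation of an EC20 dopamine calcium response is measured in a force-coupled, tetracycline-inducible Hek293 Trex D2 line. Compound-only kinetic reads over 180 s flag agonists before dopamine addition.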
D2 antagonist: antagonists of human D2 dopamine receptor; P14416; HEK293 TREx D2 cells, calcium flux, dopamine EC80; inhibition, % at 10 µM; 340,000 compounds, 2% hits; AID 485344; in the data active means inhibition above about 30%; inactive means below that, where a call was filed
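Overnight-induced (tetracycline, 30 C) HEK293 T-REx cells carrying force-coupled D2 receive a no-wash calcium dye, then compound, then EC80 dopamine at 180 s; signals are read kinetically throughout.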
Large screens that a line does not name were inactive; ! = not confirmed by another sample. An excerpt weighted towards active compounds, which were near 2.4% of everything screened.

CCOC(=O)c1ccc(NC(=O)c2ccc(=O)n(Cc3cccc(C)c3)c2)cc1	none (no result: D2 PAM-1, D2 ag-2, D2 antagonist)
OC(COCc1cccs1)CN1CCN(c2cccc(C(F)(F)F)c2)CC1 (stereo unspecified)	D2 antagonist 50
Cc1ccc(NC(=O)c2nc(S(=O)(=O)Cc3ccc(F)cc3)ncc2Cl)cc1C	none (no result: D2 PAM-1, D2 ag-2, D2 antagonist)
Cc1cc(=O)nc2c3ccccc3n(C(C)C(=O)Nc3c(F)c(F)c(F)c(F)c3F)n12 (stereo unspecified)	D2 antagonist 44.9
COc1ccccc1NC(=O)CSc1ccc(-c2ccccn2)nn1	none
CC(=O)c1cccc(NC(=O)c2c(C)nn(-c3ccc(F)cc3)c2-n2cccc2)c1	none (no result: D2 PAM-1, D2 ag-2, D2 antagonist)
COc1ccc(C(C)=O)cc1COC(=O)CSC(C)C(=O)Nc1cc(C)on1 (stereo unspecified)	none
COc1cccc(OC)c1C(=O)OCC(=O)N1CCC(Cc2ccccc2)CC1	none (no result: D2 ag-1, D2 PAM-2, D2 antagonist)
CC(C)C(C)(C#N)NC(=O)CSc1ncnc2sc(-c3ccccc3)cc12 (stereo unspecified)	D2 antagonist 31
C1CNCCNCCCNCCNC1	D2 antagonist 46 (no result: D2 PAM-1, D2 ag-2)
CCSc1ccc2c(c1)N(CCCN1CCN(C)CC1)c1ccccc1S2	D2 antagonist 83
CCC(C)(C)NC(=O)c1ccc2c(c1)N(CC(=O)NC1CCCC1)C(=O)C(C)(C)O2	D2 antagonist 62.3
O=C(CC1SC(N2CCOCC2)=NC1=O)Nc1cc([N+](=O)[O-])ccc1Cl (stereo unspecified)	D2 antagonist 54
CC(=O)c1ccc(OCC(=O)NC2CCCCCC2)cc1	D2 PAM-2 31
O=S(=O)(NCc1cccc(Br)c1)c1ccc(-c2cc(C(F)(F)F)on2)s1	none (no result: D2 PAM-1, D2 ag-2, D2 antagonist)
COC(=O)c1ccccc1NC(=O)CN1CCc2ccccc2C1	none
O=C(CSc1nc2ccc(Cl)cc2[nH]1)NCCc1ccc(Cl)cc1	none
O=c1[nH]c(CN2CCN(Cc3ccccc3)CC2)nc2scc(-c3ccccc3)c12	D2 antagonist 68.8
O=C(CSc1ncc(CO)n1Cc1ccccc1)Nc1ccc(C(F)(F)F)cc1	none (no result: D2 PAM-1, D2 ag-2, D2 antagonist)
Cc1cccc(NC(=O)CCCN2C(=O)c3ccccc3C2=O)n1	D2 antagonist 33.9
CCOc1ccc2nc(NC(=O)c3nc(SCc4ccccc4F)ncc3Cl)sc2c1	none (no result: D2 PAM-1, D2 ag-2, D2 antagonist)
CC(=O)N1CCN(c2ccccc2NC(=O)c2cccs2)CC1	none
O=C(N/N=C/C=C/c1cccc([N+](=O)[O-])c1)c1ccncc1	none
COC(=O)COc1ccc2oc(=O)cc(-c3cc4cccc(OC)c4o3)c2c1	D2 antagonist 46
COc1ccc(OC)c(NC(=O)C2Cc3ccccc3CN2S(=O)(=O)c2ccc(F)cc2)c1 (stereo unspecified)	none (no result: D2 PAM-1, D2 ag-2, D2 antagonist)
COc1ccccc1C1NC(=O)c2n[nH]c(-c3cccs3)c21 (stereo unspecified)	none (no result: D2 PAM-1, D2 ag-2, D2 antagonist)
CCCCc1nn2c(=O)cc(COC(=O)c3cccs3)nc2s1	none (no result: D2 PAM-1, D2 ag-2, D2 antagonist)
CCCCn1c(=O)[nH]c2nc3cc(N)ccc3nc2c1=O	D2 ag-1 61.2
COC(=O)[C@H](C)NC(=O)NC1CCN(Cc2ccccc2)CC1	D2 antagonist 50.4
CC1CCN(CCOCCOc2ccccc2-c2ccccc2)CC1	D2 antagonist 56
CCc1ccc(NC(=S)NC2CC3CCCC(C2)N3Cc2ccccc2)cc1 (stereo unspecified)	D2 antagonist 40
CCOC(=O)C1(Cc2ccccc2)CCN(Cc2nccn2CC)CC1	D2 antagonist 65
COc1ccc(-n2c(SCC(=O)N3CCOCC3)nc(O)c(Cc3ccccc3)c2=O)cc1	D2 antagonist 43
COc1ccc(C)cc1NC(=O)CSc1nnc(-c2cc3cccc(OC)c3o2)n1N	D2 antagonist 35
Fc1ccccc1OCCCN1CCOCC1	D2 antagonist 31.1
O=C(CCN1C(=O)c2ccc([N+](=O)[O-])cc2C1=O)Nc1ccc(O)cc1C(=O)O	D2 PAM-1 60.8, D2 ag-2 inconclusive
O=C(NC1CCN(Cc2ccccc2)CC1)C1CCN(S(=O)(=O)c2ccc(Cl)cc2)CC1	D2 antagonist 33.2
CCCOc1ccccc1C(=O)N(Cc1cccc(Br)c1)C1CCS(=O)(=O)C1 (stereo unspecified)	D2 antagonist 47
COC(=O)c1c(NC(=O)Cc2cccs2)sc2c1CCCC2	none
COc1ccc(CNC(=O)c2sc3nc4n(c(=O)c3c2C)CCCCC4)cc1	none (no result: D2 PAM-1, D2 ag-2, D2 antagonist)
COc1ccc(OC)c2sc(N3CCN(C(=O)c4ccc5c(c4)CCCC5)CC3)nc12	none (no result: D2 PAM-1, D2 ag-2, D2 antagonist)
O=C(CC1SC(=Nc2ccc(O)cc2)NC1=O)Nc1ccccc1 (stereo unspecified)	none
Nc1ccc2nc3c(=O)n(C4CCCCC4)c(=O)[nH]c3nc2c1	none (no result: D2 ag-1, D2 antagonist)
CC1CCN(C(=O)CN2C(=O)C(=O)N(C)C2=O)c2ccccc2S1 (stereo unspecified)	D2 antagonist 44
CC1CCCN(C(=O)c2ccc3c(c2)OCO3)C1 (stereo unspecified)	none
Cc1ccc(SCc2nc(-c3ccc(C(=O)Nc4cc(C)ccc4C)cc3)oc2C)cc1	none (no result: D2 PAM-1, D2 ag-2, D2 antagonist)
N/C(CN1CCCC1=O)=N\OC(=O)c1ccc(Cl)c(Cl)c1	D2 PAM-1 110, D2 ag-2 inconclusive
COc1ccc(C(=O)/C=C/Nc2ccc([N+](=O)[O-])cc2C)cc1OC	D2 antagonist 40
Cc1ccc(S(=O)Cc2ccc(C(=O)NC3CCCCCC3)o2)cc1 (stereo unspecified)	none (no result: D2 PAM-1, D2 ag-2, D2 antagonist)
O=C(Nc1nc2c(F)cccc2s1)c1ccc([N+](=O)[O-])o1	D2 antagonist 33
CCc1ccc(S(=O)(=O)NCc2ccc3c(c2)CCN3C(=O)c2ccc(C)cc2)cc1	none (no result: D2 PAM-1, D2 ag-2, D2 antagonist)
C/C(Cn1nnc([N+](=O)[O-])n1)=N\NC(=O)c1ccc(O)cc1O	D2 PAM-1 59, D2 ag-2 inconclusive
O=C(CSc1nnc(-c2ccc(Cl)cc2)n1-c1ccc(Cl)cc1)N/N=C/c1ccco1	none
O=C(CCN1C(=O)C2C3C=CC(C3)C2C1=O)N1CC(=O)N(CCc2ccccc2)C(=O)C1 (stereo unspecified)	D2 antagonist 31.3
S=C1Cc2ccccc2C(c2ccc(Cl)cc2)N1 (stereo unspecified)	D2 antagonist 33
CCCCN(C)C(=O)c1cccc(OC2CCN(CC(C)(C)C)CC2)c1	D2 antagonist 67
COc1cccc(NC(=O)CN(c2cccc(OC)c2)S(C)(=O)=O)c1	D2 antagonist 38
c1ccc(CN(CC2=NCCN2)c2ccccc2)cc1	D2 antagonist 41!
COc1ccc(OC)c(NC(=O)C(C)N2c3cccc4cccc(c34)S2(=O)=O)c1 (stereo unspecified)	D2 antagonist 34
COc1ccc(N2CC(C(=O)Nc3nc4ccc(OC)cc4s3)CC2=O)cc1 (stereo unspecified)	none
OC(COc1cccc2ccccc12)CN1CCN(c2ccccc2Cl)CC1 (stereo unspecified)	D2 antagonist 39
OCc1nc2ccccc2n1CC(O)Cn1ccc2ccccc21 (stereo unspecified)	D2 PAM-2 32
CCCCOc1ccc(Cl)cc1CSc1nnc(CC)n1N	D2 antagonist 35.5 (no result: D2 PAM-2)
CN(Cc1nccs1)C(=O)C1CCC(=O)N(CCc2ccc(Cl)cc2)C1 (stereo unspecified)	D2 antagonist 32.7

Compound activity: PubChem BioAssay, National Center for Advancing Translational Sciences (NCATS)
